# This is a sample that favours compounds with a hit; in the whole collection about 1.6% have one here.
# Giardia killer: kills Giardia lamblia | AID 540267 | actives 0.15% (n = 340,000) | Giardia lamblia trophozoite viability | activity change, % at 7.66 µM, hits read low; in the data active = activity change below about -80%; inconclusive = between about -30% and that limit;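 also: parasites exposed to compound for two days anaerobically before the ATP read; % is scaled to controls: 0 for no effect and ±100 for the full control effect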
#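 Killing of trophozoites was scored by loss of ATP luminescence after a 48 hrs anaerobic exposure to compounds at 37 deg C, using 100 cells per well.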
# RXFP1 antag: antagonists of human relaxin receptor RXFP1; activity change, negative = inhibition, % at 57.5 µM; actives 0.59% (n = 350,000); HEK293-RXFP1, relaxin-stimulated cAMP HTRF, 30 min; active compounds read low; Q9HBX9;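 active = activity change of -60% or lower, but not beyond a set lower limit; inconclusive = change between -60% and -40%, or beyond the set limit; inactive = change above -40%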; also: % is scaled to controls: 0 for no effect and ±100 for the full control effect
# Target sequence (Q9HBX9 whole entry, looked up): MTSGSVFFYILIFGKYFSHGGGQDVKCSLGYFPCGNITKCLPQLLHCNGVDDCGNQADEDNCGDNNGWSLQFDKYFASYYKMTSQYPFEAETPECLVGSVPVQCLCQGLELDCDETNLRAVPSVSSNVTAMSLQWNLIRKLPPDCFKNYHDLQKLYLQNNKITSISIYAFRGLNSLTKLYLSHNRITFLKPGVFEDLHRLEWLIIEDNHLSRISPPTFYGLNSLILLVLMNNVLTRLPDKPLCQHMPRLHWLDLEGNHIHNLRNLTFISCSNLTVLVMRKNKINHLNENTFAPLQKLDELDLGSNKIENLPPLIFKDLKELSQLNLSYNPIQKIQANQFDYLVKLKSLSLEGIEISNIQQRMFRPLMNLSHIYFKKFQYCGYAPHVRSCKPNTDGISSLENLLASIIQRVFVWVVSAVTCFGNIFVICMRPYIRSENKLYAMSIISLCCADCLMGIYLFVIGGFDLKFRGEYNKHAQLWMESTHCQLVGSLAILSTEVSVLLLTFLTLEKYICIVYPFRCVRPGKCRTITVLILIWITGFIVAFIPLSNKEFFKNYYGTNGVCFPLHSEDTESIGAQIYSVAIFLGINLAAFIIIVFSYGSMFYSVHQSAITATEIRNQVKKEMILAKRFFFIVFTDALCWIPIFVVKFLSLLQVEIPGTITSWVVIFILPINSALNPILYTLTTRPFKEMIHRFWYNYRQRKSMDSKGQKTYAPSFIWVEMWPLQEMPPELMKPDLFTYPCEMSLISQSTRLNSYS
# Coupling enz: coupling enzyme interference in Giardia aldolase counter-screen; coupling enzyme system counterscreen, AmpLite Red fluorescence; activity change, negative = inhibition, % at 58.2 µM, hits read low; actives 0.67% (n = 290,000); in the data active = activity change below about -30%; also: % is scaled to controls: 0 for no effect and ±100 for the full control effect
#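 Counterscreen of the coupled detection system alone, without aldolase: glyceraldehyde-3-phosphate coupling enzymes plus AmpLite Red readout. Compounds at 57.5 uM final, 10 min RT preincubation, 20 min RT reaction, fluorescence 525/598 nm.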
# gsp agonist: activates gsp, the McCune-Albright syndrome mutation; actives 0.13% (n = 340,000); gsp mutant cells, cAMP HTRF, 30 min; Potency, µM (series often up to 76.9 µM), for inactives: at the highest dose activation (cAMP increase), most hits filed as activators; active = well fitted activation curve with a large enough effect; inconclusive = small, poorly fitted or top-dose-only effect, or another doubt; inactive = no such curve, though single readings can be large or run the other way; cell line not stated here;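 also: phosphodiesterase inhibitor Ro 20-1724 added with compounds to block cAMP breakdown; potency is read from the fitted curve at half-maximal effect; nearly all actives have a fitted effect of over 60% in size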
#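 Cells in DMEM/10% FBS with G418 were pretreated with compounds in DMSO plus […] (300 uM stock) for 30 min at 37C. cAMP was measured by HTRF (cAMP-d2 plus anti-cAMP antibody-K) after 30 min at room temperature.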
# RXFP1 ag: activates the human relaxin receptor RXFP1; Q9HBX9; Potency, µM (titrated, usually from 57.5 µM), for the others: at the top dose activation, hits mostly activators; actives 0.3% (n = 370,000); HEK293T-RXFP1 cAMP TR-FRET, 30 min; response scale: percent of porcine relaxin response, buffer zero; active = well fitted activation curve with a large enough effect; inconclusive = small, poorly fitted or top-dose-only effect; also: potency is read from the fitted curve at half-maximal effect; % is scaled to controls: 0 for no effect and ±100 for the full control effect; nearly all actives have a fitted effect of over 60% in size
#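 HEK293T cells stably expressing RXFP1 were pretreated with the PDE4 inhibitor Ro 20174, exposed to compounds for 30 min at 37C, lysed, and cAMP was read by TR-FRET. Data normalized to buffer (basal) and 29 nM porcine relaxin (100%).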
# gsp antagonist: gsp mutant antagonism. gsp-mutant cells, cAMP HTRF, 30 min. Potency, µM (series often up to 76.9 µM), for inactives: at the top dose activity change, negative = inhibition, usual class: inhibitors. actives 0.4% (n = 340,000). AID 624288; calls by dose curve; cell line not stated here;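 also: intracellular cAMP measured with PDE inhibitor Ro 20-1724 present during compound exposure; potency is read from the fitted curve at half-maximal effect; % is scaled to controls: 0 for no effect and ±100 for the full control effect; nearly all actives have a fitted effect of over 65% in size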
#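 G418-selected cells were plated in DMEM/10% FBS for 16-24 h at 37C, then treated with compounds plus the PDE inhibitor […] (300 uM solution added) for 30 min at 37C. Intracellular cAMP was measured by HTRF after 30 min lysis at room temperature.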
# An asterisk follows results filed as active; ? = inconclusive; . = not tested or not shown; + = active, no number; [ ] = remark or other dose.
SMILES,Giardia killer,RXFP1 antag,Coupling enz,gsp agonist,RXFP1 ag,gsp antagonist
COc1ccc(CCN2C(=S)N(C)C(=O)C2CC(=O)Nc2ccc(OC)cc2)cc1 (stereo not given),12,-63*,1,17%,1%,-13%
CCCCCOc1ccc(/C=c2\sc3nc(=O)c(-c4ccccc4)nn3c2=O)cc1OC,-12,-5,1,12%,1%,11%
CCN(CC)S(=O)(=O)c1ccc(C(=O)NCc2n[nH]c(=S)n2-c2ccc(Cl)c(Cl)c2)cc1,-17,-64*,0,11%[15.4 µM],1%,-13%
O=c1c2ccccc2cnn1Cc1n[nH]c(=S)n1-c1ccc(F)c(Cl)c1,13,5,10,61%[15.4 µM],16µM*,6%
CCCCN(CCO)c1ncnc2sc(-c3ccccc3)cc12,11,-65*,3,23%,8%,-9%
O=C(Nc1ccccc1C(=O)N/N=C/c1ccc(F)cc1)c1ccccc1Br,0,6,-33*,3%,0%,-20%
Cc1cc(=O)n(CC(C)C)c(O)c1C#N,-3,0,-33*,-11%,0%,2%[15.4 µM]
O=S(=O)(Nc1ccccn1)c1ccc(-n2cccn2)cc1,-17,-108*,1,?,-3%,2%
O=C(Oc1ccc2c(c1)OCC2=O)c1ccc(Cl)cc1,2,-60*,-1,-21%[15.4 µM],0%,5%
CC(=O)Nc1ccc(S(=O)(=O)NC2=C(N3CCN(Cc4ccccc4)CC3)C(=O)c3ccccc3C2=O)cc1,7,-16,-44*,22%,-1%,-17%
O=C(Nc1ncccc1Cl)C(Sc1ccccc1)c1ccccc1 (stereo not given),10,-8,-2,?,-2%,-8%
O[N+]1=CC=CCC1=S.On1ccccc1=S.[Zn],.,.,-42*,.,.,.
CCSC[C@H](NC(=O)[C@H](C)N)C(=O)N[C@@H](CC(=O)O)C(=O)N[C@H](C(=O)N[C@@H](C)C(=O)N[C@H](C(=O)N[C@@H](CSCC)C(=O)N[C@H](C(=O)N[C@H](C(=O)N[C@@H](Cc1cnc[nH]1)C(=O)N[C@@H](CCCNC(=N)N)C(=O)N[C@@H](CC(C)C)C(=O)N[C@@H](C)C(=O)NCC(=O)N[C@@H](CC(C)C)C(=O)N[C@@H](CC(C)C)C(=O)N[C@@H](CO)C(=O)N[C@@H](CCCNC(=N)N)C(=O)N[C@@H](CO)C(=O)NCC(=O)NCC(=O)N[C@H](C(=O)N[C@H](C(=O)N[C@@H](CCCCN)C(=O)N[C@@H](CC(N)=O)C(=O)N[C@@H](CC(N)=O)C(=O)N[C@@H](Cc1ccccc1)C(=O)N[C@H](C(=O)N1CCC[C@H]1C(=O)N[C@H](C(=O)N[C@@H](CC(N)=O)C(=O)N[C@H](C(=O)NCC(=O)N[C@@H](CO)C(=O)N[C@@H](CCCCN)C(=O)N[C@@H](C)C(=O)N[C@@H](Cc1ccccc1)C(N)=O)C(C)C)[C@@H](C)O)C(C)C)C(C)C)C(C)C)[C@@H](C)O)C(C)C)[C@@H](C)O)[C@@H](C)O,.,.,-13,.,.,.
Cc1ccc(C(=O)NCC2CCCN2S(=O)(=O)c2cccs2)cc1C (stereo not given),14,-1,.,18%,0%,-2%
CN(C)S(=O)(=O)Oc1ccsc1C(=O)Nc1ccccc1Cl,-10,-6,4,-41%,-1%,28µM*
CCOc1cc(CNC(C)C)c(Cl)cc1OCC(=O)NCCc1ccccc1,-8,-21,4,5%,1%,-2%
COCCN(CCOc1cc(C)cc(C)c1)Cc1ccc(Cl)cc1,-8,-22,0,-2%,2%,1%
Nc1nc(CN2CCN(c3ccccc3F)CC2)nc(N2CCCc3ccccc32)n1,-2,-21,1,24%,-2%,0%
COc1ccc(-n2ncc(C(=O)N3CCN(c4ccccn4)CC3)c2C2CCN(C(=O)OC(C)(C)C)CC2)cc1,.,-2,.,.,1%,.
COC(=O)c1cccc(Oc2nc3c(c(=O)n(C)c(=O)n3C)n2Cc2ccc(C)cc2)c1,-10,-2,.,7.9µM*,.,10%
CCn1c(=O)c([N+](=O)[O-])c(NCCc2ccccc2)c2ccccc21,2,-10,0,-8%,0%,40µM*
CC/C(=C(/c1ccccc1)c1ccc(OCCN(C)C)cc1)c1ccccc1,.,.,6,.,.,.
CCOC(=O)OCC1OC(C#Cc2ccccc2)C=CC1OC(=O)OCC (stereo not given),.,.,4,.,.,.
Cc1ccc(C)c(NC(=S)Nc2cccc3cnccc23)c1,-5,14,-37*,20%,3%,2%
Cc1ccccc1Nc1n[nH]c(=S)s1,.,-1,.,-16%,.,.
SMILES,Giardia killer,RXFP1 antag,Coupling enz,gsp agonist,RXFP1 ag,gsp antagonist
CC1=C(C(=O)OCc2ccccc2)C(c2ccccc2[N+](=O)[O-])NC(=O)N1C (stereo not given),24,-1,-3,-30%,0%,-14%
O=C(CN(C(=O)c1csnn1)c1ccc(Cl)cc1)NC1CCCC1,6,-9,-2,15%,3%,5%
CCCCn1c(SCC(=O)NCc2ccco2)nc2ccc(N3CCOCC3)cc2c1=O,7,-26,-40*,?,13%,-12%
COc1cc2[nH]c(=S)n(CC3CCCO3)c(=O)c2cc1OC (stereo not given),0,-94*,2,1%,0%,-14%
CC(=O)N1CCN(C2=Nc3cccc4cccc2c34)CC1,11,-10,-47*,-35%,-2%,-14%
Cc1ccc(NC(=O)COc2ccccc2C(N)=O)cc1S(=O)(=O)N1CCCCCC1,-7,-14,.,?,0%,35µM*
COCCc1ccccn1,.,9,.,.,.,.
CC(NC(=O)c1cccc(S(=O)(=O)N2CCN(Cc3ccccc3)CC2)c1)c1ccccc1Cl (stereo not given),5,-12,.,-72%,.,+
Cc1cc2nc(CCl)cc(=O)n2[nH]1,8,-15,1,-32%,-1%,1%
O=C(NC1CC(=O)N(c2ccc3c(c2)OCCO3)C1)N1CCC(O)CC1 (stereo not given),5,-5,.,-12%,0%,11%
COc1cccc(Sc2nc(N(C)C)ncc2S(=O)(=O)c2ccc(Cl)cc2)c1,17,.,.,.,.,.
Cc1cc(C)c(C#N)c(SCc2ccc(C(=O)O)cc2)n1,13,-19,19,-3%,-1%,40µM*
COC(=O)c1sc(NC(=O)C2CCCCC2C(=O)O)c(C(=O)OC)c1C (stereo not given),5,16,16,14µM*,?,9%
Cc1ccc(C(=O)NCC(=O)OCC(=O)c2ccc3ccccc3c2)cc1,-21,.,.,.,.,.
COc1ccc(/C(=C\C(=O)O)c2nccc3cc(OC)c(OC)cc23)cc1OC,.,.,0,.,.,.
NNC(=O)c1[nH]c2ccc(Br)cc2c1-c1ccccc1,-6,-2,-1,14%[15.4 µM],3%,1%
Oc1ccc2ccccc2c1/C=N/c1nc2c(s1)CCCC2,8,-4,-40*,-45%,1%,-9%
CCOC(=O)Cc1ccc(NC(=O)N2CC(CC)Oc3ccccc32)cc1 (stereo not given),.,-27,.,.,1%,.
S=C(NCc1ccccc1)Nc1cccc2cnccc12,-1,10,-9,7%[15.4 µM],3%,-11%
COC(=O)c1ccccc1-c1ccc(/C=N/Nc2nc(N3CCCC3)nc(N3CCCC3)n2)o1,-18,?,2,0%[15.4 µM],10%,25µM*
Cc1cc(OCCOCC[N+](C)(C)Cc2ccccc2)ccc1C(C)(C)CC(C)(C)C,.,-29,.,.,.,.
O=c1c2ccccc2cnn1Cc1n[nH]c(=S)n1-c1cc(Cl)cc(Cl)c1,10,?,8,?,16%,1%
Cc1ccc(-c2cc(NC(=O)COc3c(C)cc(C)cc3C)on2)cc1,.,-19,.,.,0%,.
